Source: PubChem BioAssay (NCI)
The panel holds about 79,000 compounds, 15% with a hit somewhere; the sample as a whole holds those more often. Activity calls are given as the source filed them. Rule as the data show it: active = growth inhibition above about 70%; inactive = the rest.

Columns and labels:
[1] = NCI Yeast Anticancer Drug Screen. Data for the wt1 strain (AID 149);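 also: 0% = growth of vehicle-treated wt1 cultures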; conditions: S. cerevisiae wt1 strain (SPY 50644) growth inhibition, stronger effect = higher value
How it was run: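 Yeast wt1 strain exposed to compounds; growth inhibition measured relative to vehicle-treated controls.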

[2] = NCI Yeast Anticancer Drug Screen. Data for the rad50EPP+ strain (AID 151);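 also: 0% = growth of vehicle-treated control cultures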; conditions: S. cerevisiae rad50 mutant strain, stronger effect = higher value
How it was run: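 Exposing the rad50EPP+ strain to each compound, growth was compared with vehicle-only cultures to give inhibition.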

[3] = NCI Yeast Anticancer Drug Screen. Data for the mgt1 strain (AID 153); conditions: S. cerevisiae mgt1 mutant growth inhibition, stronger effect = higher value
How it was run: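 Genetically defined yeast (mgt1) treated with compound; inhibition of growth expressed against vehicle-treated controls.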

[4] = NCI Yeast Anticancer Drug Screen. Data for the rad50 strain (AID 155);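 also: 0% = growth of vehicle-only cultures of the same strain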; conditions: S. cerevisiae rad50 strain growth inhibition, stronger effect = higher value
How it was run: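 Yeast carrying a defined DNA repair defect were exposed to test compounds, and growth was compared with vehicle-treated controls to give percent inhibition.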

[5] = NCI Yeast Anticancer Drug Screen. Data for the mec2-1 strain (AID 157); conditions: S. cerevisiae mec2-1 strain, stronger effect = higher value
How it was run: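 Readout is yeast growth inhibition, normalised to vehicle-treated controls, in the mec2-1 strain exposed to compound.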

[6] = NCI Yeast Anticancer Drug Screen. Data for the rad14 strain (AID 159);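 also: 0% = growth of vehicle-treated control cultures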; conditions: S. cerevisiae rad14 strain growth inhibition, stronger effect = higher value
How it was run: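 Yeast cells carrying a defined DNA-repair defect were exposed to compounds, and growth inhibition was calculated relative to vehicle-treated control cultures.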

[7] = NCI Yeast Anticancer Drug Screen. Data for the sgs1 mgt1 strain (AID 161);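 also: 0% = growth of cultures given vehicle only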; conditions: S. cerevisiae sgs1 mgt1 strain, stronger effect = higher value
How it was run: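 Compounds are added to genetically altered yeast, and growth is compared with cultures given vehicle alone to give percent inhibition.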

[8] = NCI Yeast Anticancer Drug Screen. Data for the CLN2oe strain (AID 163);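 also: 0% = growth of vehicle-only control cultures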; conditions: S. cerevisiae CLN2oe strain, stronger effect = higher value
How it was run: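 Values reflect how much compound exposure reduced yeast growth, referenced to vehicle-exposed cells. Assay organism is a strain with a defined genetic change affecting cell-cycle control.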

[9] = NCI Yeast Anticancer Drug Screen. Data for the cln2 rad14 strain (AID 165);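 also: 0% = growth equal to vehicle treated cultures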; conditions: S. cerevisiae cln2 rad14 strain, stronger effect = higher value
How it was run: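 Relative to vehicle controls, growth inhibition of compound-treated cln2 rad14 yeast was recorded.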

[10] = NCI Yeast Anticancer Drug Screen. Data for the bub3 strain (AID 167); conditions: S. cerevisiae bub3 mutant strain, stronger effect = higher value
How it was run: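 Compounds were applied to a genetically altered yeast strain carrying a cell-cycle control defect. Growth inhibition was scored against vehicle-treated controls.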

[11] = NCI Yeast Anticancer Drug Screen. Data for the mlh1 strain (AID 171);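 also: 0% = growth of vehicle-treated control cultures of the same strain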; conditions: S. cerevisiae mlh1 strain growth inhibition, stronger effect = higher value
How it was run: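 Steps: expose the defined-mutant yeast strain to compound; expose a parallel culture to vehicle; measure growth; express compound effect as inhibition relative to the vehicle culture.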

[12] = NCI Yeast Anticancer Drug Screen. Data for the mlh1 rad18 strain (AID 175); conditions: S. cerevisiae mlh1 rad18 strain growth inhibition, stronger effect = higher value
How it was run: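 Test agents were incubated with a yeast strain of defined genotype (DNA damage repair defect). Inhibition of growth was derived by comparison with vehicle-exposed cultures.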

[13] = NCI Yeast Anticancer Drug Screen. Data for the rad18 strain (AID 177); conditions: S. cerevisiae rad18 mutant growth inhibition, stronger effect = higher value
How it was run: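 A genetically defined yeast mutant impaired in DNA damage repair was treated with test compounds, then its growth was measured against cultures receiving vehicle alone.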

[14] = NCI Yeast Anticancer Drug Screen. Data for the wt2 strain (AID 169);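 also: 0% = growth of vehicle-treated yeast cultures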; conditions: S. cerevisiae wt2 strain growth inhibition, stronger effect = higher value
How it was run: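 Values express reduction in yeast growth under compound treatment, referenced to vehicle-treated cells.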

[15] = NCI Yeast Anticancer Drug Screen. Data for the sgs1 strain (AID 173);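 also: 0% = growth of vehicle-only control cultures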; conditions: S. cerevisiae sgs1 mutant, stronger effect = higher value
How it was run: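 Treat defined-mutant yeast with compound; measure growth; calculate inhibition relative to vehicle-treated cells.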

[16] = at 5.0 µM (retest, dose inferred, filed as 0.5)
[17] = at 50.0 µM (retest, dose inferred, filed as 5.0)

Measured: growth inhibition

CC(C)C1=CCC2C(=C1)CCC1C(C)(C(=O)O)CCCC21C (stereo unspecified) (tested in a mixture with another compound)
active: [1]; at 100.0 µM 97% | [3]; at 100.0 µM 94% | [4]; [17] 98% | [4]; at 50.0 µM 83.5% | [4]; at 100.0 µM 92% | [5]; [17] 99% | [5]; at 50.0 µM 85.2% | [5]; at 100.0 µM 94% | [6]; at 100.0 µM 97% | [7]; [17] 96% | [7]; at 50.0 µM 84.5% | [8]; at 100.0 µM 96% | [9]; [17] 98% | [9]; at 50.0 µM 89.8% | [10]; [17] 97% | [10]; at 50.0 µM 85.5% | [10]; at 100.0 µM 95% | [11]; at 100.0 µM 96% | [12]; [17] 98% | [12]; at 50.0 µM 76.5% | [13]; at 100.0 µM 88%
inactive: [1]; at 1.2 µM 11% | [1]; at 3.7 µM 15% | [1]; at 11.0 µM 12% | [1]; at 33.0 µM 41% | [2]; at 1.2 µM 30% | [2]; at 3.7 µM 33% | [2]; at 11.0 µM 37% | [2]; at 33.0 µM 42% | [2]; at 100.0 µM 47% | [3]; at 1.2 µM 0% | [3]; at 3.7 µM 10% | [3]; at 11.0 µM 6% | [3]; at 33.0 µM 15% | [4]; at 1.2 µM 11% | [4]; at 3.7 µM 12% | [4]; [16] 30% | [4]; at 11.0 µM 16% | [4]; at 33.0 µM 41% | [5]; at 1.2 µM 18% | [5]; at 3.7 µM 13% | [5]; [16] 29% | [5]; at 11.0 µM 15% | [5]; at 33.0 µM 54% | [6]; at 1.2 µM 13% | [6]; at 3.7 µM 22% | [6]; at 11.0 µM 19% | [6]; at 33.0 µM 34% | [7]; [16] 31% | [8]; at 1.2 µM -2% | [8]; at 3.7 µM 6% | [8]; at 11.0 µM -16% | [8]; at 33.0 µM 40% | [9]; [16] 9% | [10]; at 1.2 µM 8% | [10]; at 3.7 µM 11% | [10]; [16] 29% | [10]; at 11.0 µM 0% | [10]; at 33.0 µM 17% | [11]; at 1.2 µM 12% | [11]; at 3.7 µM 11% | [11]; at 11.0 µM 6% | [11]; at 33.0 µM 43% | [12]; [16] 40% | [13]; at 1.2 µM -5% | [13]; at 3.7 µM -9% | [13]; at 11.0 µM -20% | [13]; at 33.0 µM 15%

O=C(c1cc(Br)ccc1O)c1cc(Br)ccc1O
active: [1]; at 3.7 µM 78% | [1]; at 11.0 µM 99% | [1]; at 33.0 µM 100% | [1]; at 100.0 µM 100% | [2]; at 11.0 µM 90% | [2]; at 33.0 µM 99% | [2]; at 100.0 µM 99% | [3]; at 3.7 µM 95% | [3]; at 11.0 µM 99% | [3]; at 33.0 µM 100% | [3]; at 100.0 µM 100% | [4]; at 11.0 µM 99% | [4]; at 33.0 µM 99% | [4]; [17] 99% | [4]; at 50.0 µM 99.3% | [4]; at 100.0 µM 99% | [5]; at 3.7 µM 97% | [5]; at 11.0 µM 99% | [5]; at 33.0 µM 100% | [5]; [17] 100% | [5]; at 50.0 µM 99.5% | [5]; at 100.0 µM 100% | [6]; at 11.0 µM 99% | [6]; at 33.0 µM 100% | [6]; at 100.0 µM 98% | [7]; [17] 97% | [7]; at 50.0 µM 99.4% | [8]; at 3.7 µM 96% | [8]; at 11.0 µM 100% | [8]; at 33.0 µM 99% | [8]; at 100.0 µM 99% | [9]; [17] 98% | [9]; at 50.0 µM 98.7% | [10]; at 3.7 µM 90% | [10]; at 11.0 µM 99% | [10]; at 33.0 µM 99% | [10]; [17] 99% | [10]; at 50.0 µM 99.2% | [10]; at 100.0 µM 99% | [14]; at 3.7 µM 87% | [14]; at 11.0 µM 99% | [14]; at 33.0 µM 100% | [14]; at 100.0 µM 100% | [11]; at 3.7 µM 93% | [11]; at 11.0 µM 99% | [11]; at 33.0 µM 100% | [11]; at 100.0 µM 100% | [15]; at 3.7 µM 90% | [15]; at 11.0 µM 99% | [15]; at 33.0 µM 100% | [15]; at 100.0 µM 100% | [12]; [17] 99% | [12]; at 50.0 µM 99.4% | [13]; at 3.7 µM 89% | [13]; at 11.0 µM 99% | [13]; at 33.0 µM 99% | [13]; at 100.0 µM 99%
inactive: [1]; at 1.2 µM 9% | [2]; at 1.2 µM 16% | [2]; at 3.7 µM 47% | [3]; at 1.2 µM 38% | [4]; at 1.2 µM 13% | [4]; at 3.7 µM 67% | [4]; [16] 2% | [5]; at 1.2 µM 29% | [5]; [16] 20% | [6]; at 1.2 µM 8% | [6]; at 3.7 µM 40% | [7]; [16] 22% | [8]; at 1.2 µM 34% | [9]; [16] -3% | [10]; at 1.2 µM 17% | [10]; [16] 5% | [14]; at 1.2 µM 12% | [11]; at 1.2 µM 23% | [15]; at 1.2 µM 32% | [12]; [16] 45% | [13]; at 1.2 µM 32%
